# Results from article PMC7862700, “An all-to-all approach to the identification of sequence-specific readers for epigenetic DNA modifications on cytosine”.
# Assays:
# Assay in all cases: DAPPL (digital affinity profiling via proximity ligation, sequencing); 10 mM Tris-HCl pH 7.5, 50 mM NaCl, 1 mM DTT, 4% glycerol, room temperature, 30 min; GST-TFs on glutathione beads, 16-mer random dsDNA library, 0.1% formaldehyde crosslink after washing; high values mean tight binding
# [1] = molecular target: T1, FLI1 (Homo sapiens, UniProt Q01543 1-452); conditions: protein: recombinant; tags: N-terminal GST; dsDNA, one strand shown
# T1 sequence: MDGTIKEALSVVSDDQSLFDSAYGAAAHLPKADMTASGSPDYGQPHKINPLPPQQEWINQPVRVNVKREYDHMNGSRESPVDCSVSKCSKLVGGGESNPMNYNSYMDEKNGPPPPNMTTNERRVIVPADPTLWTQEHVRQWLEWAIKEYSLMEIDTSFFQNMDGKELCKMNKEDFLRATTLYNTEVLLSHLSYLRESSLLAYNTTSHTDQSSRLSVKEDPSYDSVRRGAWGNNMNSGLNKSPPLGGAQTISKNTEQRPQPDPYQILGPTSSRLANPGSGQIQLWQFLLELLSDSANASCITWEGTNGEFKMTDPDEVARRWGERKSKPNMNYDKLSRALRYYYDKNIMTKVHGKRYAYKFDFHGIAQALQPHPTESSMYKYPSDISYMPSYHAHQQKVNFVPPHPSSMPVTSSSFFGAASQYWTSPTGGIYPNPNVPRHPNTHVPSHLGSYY
# How it was run: (§1)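 Pools of DNA-barcoded human transcription factors, expressed in yeast as GST fusions on glutathione beads and combined with a tag-only sample, were incubated with 200 nmole of a 16-mer random double-stranded DNA library. Incubation took 30 min at room temperature in Tris/NaCl/DTT/glycerol buffer and was followed by washing, 0.1% formaldehyde crosslinking, proximity ligation (BsaI/T4 ligase, 1 h, 37 °C), PCR amplification and sequencing on an Illumina NextSeq500. Binding signal is the ratio of a hexamer's read frequency for a factor to its frequency for the tag-only sample.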
# [2] = molecular target: T2, ELK1 (Homo sapiens, UniProt P19419 1-428); conditions: protein: recombinant; tags: N-terminal GST; dsDNA, one strand shown
# T2 sequence: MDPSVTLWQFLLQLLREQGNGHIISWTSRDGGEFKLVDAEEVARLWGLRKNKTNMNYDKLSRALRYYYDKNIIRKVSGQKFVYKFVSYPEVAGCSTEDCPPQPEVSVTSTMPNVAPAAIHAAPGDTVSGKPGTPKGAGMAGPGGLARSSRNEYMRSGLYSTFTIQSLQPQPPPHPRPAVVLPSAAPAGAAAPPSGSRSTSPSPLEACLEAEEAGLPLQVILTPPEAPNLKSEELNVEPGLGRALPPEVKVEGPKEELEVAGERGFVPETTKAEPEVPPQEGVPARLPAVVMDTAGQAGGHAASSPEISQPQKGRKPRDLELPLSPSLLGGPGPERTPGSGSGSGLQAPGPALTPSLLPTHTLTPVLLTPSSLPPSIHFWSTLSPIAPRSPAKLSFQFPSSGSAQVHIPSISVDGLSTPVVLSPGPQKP
# How it was run: as §1
# [3] = molecular target: T3, GABPA (Homo sapiens, UniProt Q06546 1-454); conditions: protein: recombinant; tags: N-terminal GST; dsDNA, one strand shown
# T3 sequence: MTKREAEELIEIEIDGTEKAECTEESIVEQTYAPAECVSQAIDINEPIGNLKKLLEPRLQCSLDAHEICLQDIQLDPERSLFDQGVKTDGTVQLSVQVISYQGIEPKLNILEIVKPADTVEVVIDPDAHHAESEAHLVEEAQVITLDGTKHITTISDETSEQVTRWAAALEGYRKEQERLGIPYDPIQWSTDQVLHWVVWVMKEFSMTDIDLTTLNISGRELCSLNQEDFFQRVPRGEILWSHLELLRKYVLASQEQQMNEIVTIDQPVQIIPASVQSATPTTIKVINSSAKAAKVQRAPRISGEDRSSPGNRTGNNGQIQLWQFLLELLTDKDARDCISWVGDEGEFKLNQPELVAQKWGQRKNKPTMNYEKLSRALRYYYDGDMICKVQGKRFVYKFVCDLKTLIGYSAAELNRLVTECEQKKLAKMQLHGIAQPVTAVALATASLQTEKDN
# How it was run: as §1
# [4] = molecular target: T4, ERG (Homo sapiens, UniProt P11308 1-479); conditions: protein: recombinant; tags: N-terminal GST; dsDNA, one strand shown
# T4 sequence: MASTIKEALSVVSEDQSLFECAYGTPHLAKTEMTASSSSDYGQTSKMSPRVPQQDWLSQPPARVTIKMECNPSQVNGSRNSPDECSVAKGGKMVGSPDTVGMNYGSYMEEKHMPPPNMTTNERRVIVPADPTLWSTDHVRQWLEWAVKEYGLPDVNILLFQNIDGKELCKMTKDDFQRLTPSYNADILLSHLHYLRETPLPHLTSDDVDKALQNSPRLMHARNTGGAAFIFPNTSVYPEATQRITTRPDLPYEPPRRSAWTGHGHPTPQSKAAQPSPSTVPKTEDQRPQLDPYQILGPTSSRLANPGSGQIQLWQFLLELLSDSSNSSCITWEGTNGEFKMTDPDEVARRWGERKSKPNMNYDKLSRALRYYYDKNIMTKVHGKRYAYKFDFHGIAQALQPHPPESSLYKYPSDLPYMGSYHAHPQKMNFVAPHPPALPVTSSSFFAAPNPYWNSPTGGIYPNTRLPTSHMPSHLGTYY
# How it was run: as §1
# [5] = molecular target: ELF1 (Homo sapiens, UniProt P32519 1-619); conditions: protein: recombinant; tags: N-terminal GST; dsDNA, one strand shown
# ELF1, sequence (P32519 whole entry): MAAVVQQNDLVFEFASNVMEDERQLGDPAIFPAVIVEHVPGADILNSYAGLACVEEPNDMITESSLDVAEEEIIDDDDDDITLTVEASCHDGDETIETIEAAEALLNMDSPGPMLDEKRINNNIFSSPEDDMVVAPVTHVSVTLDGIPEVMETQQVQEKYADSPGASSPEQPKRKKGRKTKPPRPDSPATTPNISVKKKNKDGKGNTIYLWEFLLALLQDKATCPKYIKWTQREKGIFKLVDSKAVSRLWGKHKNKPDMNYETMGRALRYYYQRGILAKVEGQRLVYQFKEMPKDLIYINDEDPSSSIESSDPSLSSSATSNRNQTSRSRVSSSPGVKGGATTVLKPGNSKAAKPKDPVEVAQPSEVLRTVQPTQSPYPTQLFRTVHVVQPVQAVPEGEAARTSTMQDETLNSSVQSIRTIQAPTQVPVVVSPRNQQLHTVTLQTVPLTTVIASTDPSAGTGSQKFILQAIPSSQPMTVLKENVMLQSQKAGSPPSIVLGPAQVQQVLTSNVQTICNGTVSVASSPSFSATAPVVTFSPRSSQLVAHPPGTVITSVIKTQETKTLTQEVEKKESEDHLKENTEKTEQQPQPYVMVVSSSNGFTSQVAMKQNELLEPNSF
# How it was run: as §1
# [6] = molecular target: T5, EHF (Homo sapiens, UniProt Q9NZC4 1-300); conditions: protein: recombinant; tags: N-terminal GST; dsDNA, one strand shown
# T5 sequence: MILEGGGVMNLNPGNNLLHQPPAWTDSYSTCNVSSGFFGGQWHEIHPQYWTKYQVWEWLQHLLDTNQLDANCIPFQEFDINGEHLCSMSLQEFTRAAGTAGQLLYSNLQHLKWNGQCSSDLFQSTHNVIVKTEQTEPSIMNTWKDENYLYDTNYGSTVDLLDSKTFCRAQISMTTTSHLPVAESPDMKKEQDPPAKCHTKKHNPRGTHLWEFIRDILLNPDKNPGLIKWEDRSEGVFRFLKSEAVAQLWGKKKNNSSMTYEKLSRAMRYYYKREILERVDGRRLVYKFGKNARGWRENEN
# How it was run: as §1
# [7] = molecular target: SPI1 (Homo sapiens, UniProt P17947 1-270); conditions: protein: recombinant; tags: N-terminal GST; dsDNA, one strand shown
# How it was run: as §1
# [8] = molecular target: SPIB (Homo sapiens, UniProt Q01892 1-262); conditions: protein: recombinant; tags: N-terminal GST; dsDNA, one strand shown
# SPIB, sequence (Q01892 whole entry): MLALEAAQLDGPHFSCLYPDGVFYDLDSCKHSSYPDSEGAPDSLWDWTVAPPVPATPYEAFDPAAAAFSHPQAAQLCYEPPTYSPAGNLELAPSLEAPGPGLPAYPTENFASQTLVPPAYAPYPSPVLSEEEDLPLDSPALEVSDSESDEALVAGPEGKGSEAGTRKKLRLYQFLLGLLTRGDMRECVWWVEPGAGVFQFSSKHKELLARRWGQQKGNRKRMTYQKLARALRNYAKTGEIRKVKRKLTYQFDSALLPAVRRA
# How it was run: as §1
# [9] = molecular target: T6, ELK3 (Homo sapiens, UniProt P41970 1-407); conditions: protein: recombinant; tags: N-terminal GST; dsDNA, one strand shown
# T6 sequence: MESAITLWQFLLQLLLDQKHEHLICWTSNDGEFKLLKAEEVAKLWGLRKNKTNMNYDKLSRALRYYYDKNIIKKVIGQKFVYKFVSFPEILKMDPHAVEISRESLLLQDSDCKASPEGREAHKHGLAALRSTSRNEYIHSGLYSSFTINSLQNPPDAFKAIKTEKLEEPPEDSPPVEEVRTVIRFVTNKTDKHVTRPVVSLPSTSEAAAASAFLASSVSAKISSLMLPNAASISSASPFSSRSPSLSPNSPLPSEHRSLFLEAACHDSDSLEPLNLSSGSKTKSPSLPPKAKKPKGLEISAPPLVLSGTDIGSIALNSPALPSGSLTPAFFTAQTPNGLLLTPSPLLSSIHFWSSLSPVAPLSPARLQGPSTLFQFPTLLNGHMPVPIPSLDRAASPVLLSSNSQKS
# How it was run: as §1
# [10] = molecular target: T7, FEV (Homo sapiens, UniProt Q99581 1-238); conditions: protein: recombinant; tags: N-terminal GST; dsDNA, one strand shown
# T7 sequence: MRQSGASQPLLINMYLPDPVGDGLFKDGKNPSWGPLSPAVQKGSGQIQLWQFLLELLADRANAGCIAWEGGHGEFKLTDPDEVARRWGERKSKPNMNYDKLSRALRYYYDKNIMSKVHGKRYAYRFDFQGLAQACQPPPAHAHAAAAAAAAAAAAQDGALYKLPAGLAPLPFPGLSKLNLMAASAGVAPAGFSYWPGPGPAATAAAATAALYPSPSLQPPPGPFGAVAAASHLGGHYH
# How it was run: as §1
# [11] = molecular target: ETV5 (Homo sapiens, UniProt P41161 1-510); conditions: protein: recombinant; tags: N-terminal GST; dsDNA, one strand shown
# ETV5, sequence (P41161 whole entry): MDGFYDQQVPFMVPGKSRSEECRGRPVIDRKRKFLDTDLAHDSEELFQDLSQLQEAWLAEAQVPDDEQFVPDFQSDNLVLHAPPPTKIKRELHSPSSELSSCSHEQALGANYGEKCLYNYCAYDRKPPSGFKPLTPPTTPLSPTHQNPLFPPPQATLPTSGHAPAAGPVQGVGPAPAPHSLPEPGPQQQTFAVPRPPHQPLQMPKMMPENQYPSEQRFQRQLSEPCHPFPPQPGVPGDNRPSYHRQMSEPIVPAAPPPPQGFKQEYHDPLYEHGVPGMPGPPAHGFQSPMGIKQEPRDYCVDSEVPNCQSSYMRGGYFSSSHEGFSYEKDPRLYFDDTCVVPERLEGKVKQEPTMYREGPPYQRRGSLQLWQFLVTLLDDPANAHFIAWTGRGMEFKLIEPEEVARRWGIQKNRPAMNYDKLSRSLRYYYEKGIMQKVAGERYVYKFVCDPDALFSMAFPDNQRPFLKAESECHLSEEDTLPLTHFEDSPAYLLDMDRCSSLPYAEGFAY
# How it was run: as §1
# [12] = molecular target: HSF1 (Homo sapiens, UniProt Q00613 1-529); conditions: protein: recombinant; tags: N-terminal GST; chain copies: 3; dsDNA, one strand shown
# HSF1, sequence (Q00613 whole entry): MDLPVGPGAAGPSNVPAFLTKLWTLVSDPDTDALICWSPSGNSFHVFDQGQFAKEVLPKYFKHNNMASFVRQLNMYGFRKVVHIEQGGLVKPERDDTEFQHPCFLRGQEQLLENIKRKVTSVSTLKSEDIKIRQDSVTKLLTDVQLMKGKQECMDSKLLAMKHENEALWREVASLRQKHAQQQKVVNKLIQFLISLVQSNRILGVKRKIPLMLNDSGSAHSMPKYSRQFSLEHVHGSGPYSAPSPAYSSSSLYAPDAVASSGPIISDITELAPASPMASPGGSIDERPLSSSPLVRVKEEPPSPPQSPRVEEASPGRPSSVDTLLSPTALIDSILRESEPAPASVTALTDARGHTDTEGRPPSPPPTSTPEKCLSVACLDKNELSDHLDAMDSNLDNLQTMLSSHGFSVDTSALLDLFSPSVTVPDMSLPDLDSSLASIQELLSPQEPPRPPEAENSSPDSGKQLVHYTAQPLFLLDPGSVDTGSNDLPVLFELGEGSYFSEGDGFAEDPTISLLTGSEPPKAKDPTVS
# How it was run: as §1
# [13] = molecular target: T8, SPIC (Homo sapiens, UniProt Q8N5J4 1-248); conditions: protein: recombinant; tags: N-terminal GST; dsDNA, one strand shown
# T8 sequence: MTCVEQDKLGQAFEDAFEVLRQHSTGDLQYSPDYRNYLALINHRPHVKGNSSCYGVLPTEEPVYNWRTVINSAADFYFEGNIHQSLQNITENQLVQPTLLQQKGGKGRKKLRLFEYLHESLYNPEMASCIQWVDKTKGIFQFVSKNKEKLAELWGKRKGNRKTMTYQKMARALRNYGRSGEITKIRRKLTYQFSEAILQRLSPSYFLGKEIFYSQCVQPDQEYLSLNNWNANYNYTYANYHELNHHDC
# How it was run: as §1
# [14] = molecular target: ELF4 (Homo sapiens, UniProt Q99607 1-663); conditions: protein: recombinant; tags: N-terminal GST; dsDNA, one strand shown
# ELF4, sequence (Q99607 whole entry): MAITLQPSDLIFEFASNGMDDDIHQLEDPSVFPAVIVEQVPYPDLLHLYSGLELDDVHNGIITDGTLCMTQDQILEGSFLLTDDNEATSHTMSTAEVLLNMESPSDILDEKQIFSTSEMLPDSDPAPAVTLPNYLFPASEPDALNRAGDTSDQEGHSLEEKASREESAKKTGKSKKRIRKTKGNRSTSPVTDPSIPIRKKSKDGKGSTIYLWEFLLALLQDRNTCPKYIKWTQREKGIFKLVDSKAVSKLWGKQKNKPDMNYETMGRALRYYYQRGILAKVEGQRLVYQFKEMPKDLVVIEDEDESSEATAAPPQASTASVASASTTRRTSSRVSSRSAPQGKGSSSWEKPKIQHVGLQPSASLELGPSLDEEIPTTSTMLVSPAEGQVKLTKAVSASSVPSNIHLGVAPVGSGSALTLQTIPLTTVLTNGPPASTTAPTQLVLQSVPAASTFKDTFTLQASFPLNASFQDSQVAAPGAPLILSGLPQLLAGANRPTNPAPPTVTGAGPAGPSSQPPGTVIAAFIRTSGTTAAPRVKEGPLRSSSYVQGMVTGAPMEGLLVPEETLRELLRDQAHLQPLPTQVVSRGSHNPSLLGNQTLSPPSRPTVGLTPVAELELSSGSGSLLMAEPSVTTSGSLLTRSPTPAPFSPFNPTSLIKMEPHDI
# How it was run: as §1
# [15] = molecular target: T9, ELK4 (Homo sapiens, UniProt P28324-2 1-405); conditions: protein: recombinant; tags: N-terminal GST; dsDNA, one strand shown
# T9 sequence: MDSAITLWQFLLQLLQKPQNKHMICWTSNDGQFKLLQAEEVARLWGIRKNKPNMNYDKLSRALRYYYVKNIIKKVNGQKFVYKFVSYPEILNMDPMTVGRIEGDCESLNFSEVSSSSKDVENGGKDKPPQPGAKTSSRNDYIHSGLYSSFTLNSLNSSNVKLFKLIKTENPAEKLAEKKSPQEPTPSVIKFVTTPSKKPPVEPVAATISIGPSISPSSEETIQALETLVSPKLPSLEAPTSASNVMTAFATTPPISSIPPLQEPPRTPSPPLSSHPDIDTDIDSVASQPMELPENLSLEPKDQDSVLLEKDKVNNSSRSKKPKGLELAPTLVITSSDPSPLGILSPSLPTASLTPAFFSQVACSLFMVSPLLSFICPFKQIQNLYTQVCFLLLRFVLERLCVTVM
# How it was run: as §1
# [16] = molecular target: T10, ETV2 (Homo sapiens, UniProt O00321 1-342); conditions: protein: recombinant; tags: N-terminal GST; dsDNA, one strand shown
# T10 sequence: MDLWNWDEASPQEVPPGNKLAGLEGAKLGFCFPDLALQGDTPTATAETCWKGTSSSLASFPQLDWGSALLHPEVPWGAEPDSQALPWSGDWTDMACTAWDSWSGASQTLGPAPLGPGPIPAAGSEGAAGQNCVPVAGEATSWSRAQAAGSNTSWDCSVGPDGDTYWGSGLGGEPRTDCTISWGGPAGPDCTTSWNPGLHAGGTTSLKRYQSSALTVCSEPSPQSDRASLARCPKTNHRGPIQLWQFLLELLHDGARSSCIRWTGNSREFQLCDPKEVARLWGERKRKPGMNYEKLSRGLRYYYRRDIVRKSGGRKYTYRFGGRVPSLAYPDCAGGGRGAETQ
# How it was run: as §1
# [17] = molecular target: T11, ELF3 (Homo sapiens, UniProt P78545 1-371); conditions: protein: recombinant; tags: N-terminal GST; dsDNA, one strand shown
# T11 sequence: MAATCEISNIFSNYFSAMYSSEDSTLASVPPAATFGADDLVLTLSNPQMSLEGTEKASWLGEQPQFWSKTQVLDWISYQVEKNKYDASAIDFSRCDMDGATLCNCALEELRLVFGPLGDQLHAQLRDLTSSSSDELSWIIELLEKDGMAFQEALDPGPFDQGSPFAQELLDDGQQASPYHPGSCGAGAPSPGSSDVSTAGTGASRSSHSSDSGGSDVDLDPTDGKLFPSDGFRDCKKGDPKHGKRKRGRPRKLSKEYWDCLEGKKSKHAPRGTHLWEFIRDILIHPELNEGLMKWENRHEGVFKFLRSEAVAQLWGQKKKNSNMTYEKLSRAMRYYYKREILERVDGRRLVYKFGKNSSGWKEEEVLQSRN
# How it was run: as §1
# [18] = molecular target: CRX (Homo sapiens, UniProt O43186 1-299); conditions: protein: recombinant; tags: N-terminal GST; dsDNA, one strand shown
# CRX, sequence (O43186 whole entry): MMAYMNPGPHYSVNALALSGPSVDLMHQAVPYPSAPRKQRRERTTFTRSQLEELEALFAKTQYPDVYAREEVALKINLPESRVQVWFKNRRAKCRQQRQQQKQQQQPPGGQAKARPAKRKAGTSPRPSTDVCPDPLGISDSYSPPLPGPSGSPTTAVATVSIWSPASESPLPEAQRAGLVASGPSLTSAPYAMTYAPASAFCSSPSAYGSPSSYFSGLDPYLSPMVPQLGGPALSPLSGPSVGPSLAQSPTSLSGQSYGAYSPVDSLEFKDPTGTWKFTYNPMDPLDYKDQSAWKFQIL
# How it was run: as §1
# [19] = molecular target: ETV1 (Homo sapiens, UniProt P50549 1-477); conditions: protein: recombinant; tags: N-terminal GST; dsDNA, one strand shown
# ETV1, sequence (P50549 whole entry): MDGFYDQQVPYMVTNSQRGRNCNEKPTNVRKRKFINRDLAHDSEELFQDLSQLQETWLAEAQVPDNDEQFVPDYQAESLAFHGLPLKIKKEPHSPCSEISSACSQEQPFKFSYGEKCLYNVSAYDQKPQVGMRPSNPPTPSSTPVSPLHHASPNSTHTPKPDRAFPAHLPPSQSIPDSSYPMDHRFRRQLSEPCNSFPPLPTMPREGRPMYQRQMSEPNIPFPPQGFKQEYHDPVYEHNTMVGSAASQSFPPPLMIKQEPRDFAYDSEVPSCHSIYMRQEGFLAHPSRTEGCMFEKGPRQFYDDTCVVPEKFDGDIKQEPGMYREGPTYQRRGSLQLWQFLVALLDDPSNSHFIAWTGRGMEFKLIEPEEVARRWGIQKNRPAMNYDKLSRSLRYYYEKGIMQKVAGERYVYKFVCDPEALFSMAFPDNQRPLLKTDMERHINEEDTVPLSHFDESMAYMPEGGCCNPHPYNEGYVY
# How it was run: as §1
sequence,measurement,setting,value
CCTTTC,binding signal,[1],"1.76 fold enrichment (6-mer frequency, TF over GST control)"
same,binding signal,[2],"1.57 fold enrichment (6-mer frequency, TF over GST control)"
same,binding signal,[3],"1.61 fold enrichment (6-mer frequency, TF over GST control)"
same,binding signal,[4],"1.62 fold enrichment (6-mer frequency, TF over GST control)"
same,binding signal,[5],"1.57 fold enrichment (6-mer frequency, TF over GST control)"
same,binding signal,[6],"1.57 fold enrichment (6-mer frequency, TF over GST control)"
same,binding signal,[7],"1.64 fold enrichment (6-mer frequency, TF over GST control)"
same,binding signal,[8],"1.7 fold enrichment (6-mer frequency, TF over GST control)"
same,binding signal,[9],"1.64 fold enrichment (6-mer frequency, TF over GST control)"
same,binding signal,[10],"1.71 fold enrichment (6-mer frequency, TF over GST control)"
same,binding signal,[11],"1.51 fold enrichment (6-mer frequency, TF over GST control)"
same,binding signal,[12],"1.43 fold enrichment (6-mer frequency, TF over GST control)"
same,binding signal,[13],"1.65 fold enrichment (6-mer frequency, TF over GST control)"
same,binding signal,[14],"1.68 fold enrichment (6-mer frequency, TF over GST control)"
same,binding signal,[15],"1.64 fold enrichment (6-mer frequency, TF over GST control)"
same,binding signal,[16],"1.56 fold enrichment (6-mer frequency, TF over GST control)"
same,binding signal,[17],"1.42 fold enrichment (6-mer frequency, TF over GST control)"
same,binding signal,[18],"1.27 fold enrichment (6-mer frequency, TF over GST control)"
same,binding signal,[19],"1.5 fold enrichment (6-mer frequency, TF over GST control)"
